Reference: paper PMC4336329 (PLoS ONE, 2015)
Out of some 310,000 compounds screened, about 14,000 (4.5%) showed an effect of 50% or more. Effects have a minus sign here. The list comes from a sample in which strong results are over-represented; it also holds similar structures and randomly drawn compounds.

biological target: human ether-à-go-go-related gene (hERG) potassium channel (human, UniProt Q12809); assay: primary screen, population patch clamp on CHO cells stably expressing hERG; higher = less effect of the substance
Sequence (Q12809 whole entry, looked up): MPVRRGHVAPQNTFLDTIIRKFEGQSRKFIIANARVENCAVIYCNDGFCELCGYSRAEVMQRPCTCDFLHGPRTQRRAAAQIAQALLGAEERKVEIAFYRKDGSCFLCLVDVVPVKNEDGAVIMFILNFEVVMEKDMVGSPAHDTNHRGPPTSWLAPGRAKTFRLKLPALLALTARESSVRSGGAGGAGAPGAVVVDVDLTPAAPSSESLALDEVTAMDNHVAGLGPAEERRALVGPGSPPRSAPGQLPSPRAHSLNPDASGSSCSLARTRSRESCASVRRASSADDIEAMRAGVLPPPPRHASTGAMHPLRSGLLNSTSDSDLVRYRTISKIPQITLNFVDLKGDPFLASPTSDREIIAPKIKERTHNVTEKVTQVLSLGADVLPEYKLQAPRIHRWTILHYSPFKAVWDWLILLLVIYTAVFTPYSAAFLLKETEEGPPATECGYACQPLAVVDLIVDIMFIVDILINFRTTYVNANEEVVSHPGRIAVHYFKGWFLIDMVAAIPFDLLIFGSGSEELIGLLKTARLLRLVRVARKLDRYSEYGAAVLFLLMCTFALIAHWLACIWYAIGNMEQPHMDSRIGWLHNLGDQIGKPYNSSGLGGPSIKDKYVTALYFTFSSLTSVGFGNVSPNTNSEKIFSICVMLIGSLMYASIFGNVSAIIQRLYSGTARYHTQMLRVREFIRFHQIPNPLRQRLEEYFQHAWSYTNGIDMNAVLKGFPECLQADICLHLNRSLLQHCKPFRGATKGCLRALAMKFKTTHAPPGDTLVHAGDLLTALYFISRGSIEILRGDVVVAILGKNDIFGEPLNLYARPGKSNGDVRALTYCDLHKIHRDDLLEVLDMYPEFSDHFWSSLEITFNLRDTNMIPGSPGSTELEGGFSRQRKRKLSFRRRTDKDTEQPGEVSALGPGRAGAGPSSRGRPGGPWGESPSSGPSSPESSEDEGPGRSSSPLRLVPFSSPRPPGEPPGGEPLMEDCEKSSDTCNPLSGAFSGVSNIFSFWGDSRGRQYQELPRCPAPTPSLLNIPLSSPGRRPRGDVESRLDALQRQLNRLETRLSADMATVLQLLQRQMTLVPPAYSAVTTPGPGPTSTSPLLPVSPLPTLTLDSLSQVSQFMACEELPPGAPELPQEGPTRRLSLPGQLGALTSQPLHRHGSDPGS
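Further: peak tail current of the secondary pulse compared with the same well before compound.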

| SMILES | hERG current change (%, negative = inhibition) at 10uM [%] |
| --- | --- |
| OCCCc1nc2ccccc2n1CCOc1ccccc1 | -5.7 |
| CC(=O)c1cccc(NC(=O)c2cc(C)nn2-c2ccccc2)c1 | -21 |
| Cc1ccc(C(=O)N2CCc3ccccc32)cc1NC(=O)c1ccco1 | -68.1 |
| O=C(Nc1ccccc1N1CCN(C(=O)c2ccccc2)CC1)c1ccccc1Cl | -78.8 |
| COCCNC(=O)CSc1nc2cc(OC)c(OC)cc2c(=O)n1Cc1ccco1 | -61.2 |
| CCc1ccccc1NC(=S)N(CCN(C)C)C(C)c1cccnc1 (centres unmarked) | -7.25 |
| O=S1(=O)N=C(N2CCN(c3ccc(F)cc3)CC2)c2ccccc21 | -8.87 |
| CN(C)S(=O)(=O)n1cc(/C=C(\NC(=O)c2ccccc2)C(=O)NCCCn2ccnc2)c2ccccc21 | 8.31 |
| OC(CNCCNc1ncccc1C(F)(F)F)COc1ccc(F)cc1 (centres unmarked) | -72 |
| COc1ccc2cc(C(=O)C3CCCN(Cc4cccc(C)n4)C3)ccc2c1 (centres unmarked) | -66.5 |
| CCN(CC(=O)NCc1ccc(F)cc1)CC(O)COCc1cccc(OC)c1 (centres unmarked) | -60.6 |
| O=C(CN1C(=O)COc2ccc(S(=O)(=O)N3CCOCC3)cc21)NCc1ccccn1 | -1.38 |
| CCOC(=O)C(C)Sc1nnc(CSc2nc3nc(C)cc(C)n3n2)o1 (centres unmarked) | 9.3 |
| c1ccc(CN2CCN(CCCNc3ccc4nnc(-c5ccccc5)n4n3)CC2)cc1 | -59.7 |
| COc1cc(C(=O)N2CCC(C(=O)Nc3cccc(C(C)=O)c3)CC2)cc(OC)c1OC | -2.12 |
| CCNC(=O)CSc1nc2cc([N+](=O)[O-])ccc2n1-c1cccc(C(F)(F)F)c1 | -35.8 |
| Cc1cccc(N(CC(=O)N2CCOCC2)S(C)(=O)=O)c1 | 6.69 |
| CCCCCC(=O)N1CC2(CC(c3cccc(NC(=O)COc4ccc(Cl)cc4)c3)=NO2)C[C@@H]1C(N)=O (some centres unmarked) | -77 |
| CCOC(=O)N1CCN(C(=O)/C(=C/c2cccc3ccccc23)NC(=O)c2ccc(OC)c(OC)c2)CC1 | -3.14 |
| N#Cc1nc(Cc2ccccc2)oc1N1CCC(Cc2ccccc2)CC1 | 24.5 |
| COc1ccc(C(=O)N2CCN(C(=O)c3ccc(-c4ccccc4)cc3)CC2)cc1OC | -43.6 |
| CC(C)Oc1ccc(OCCn2c(S(=O)(=O)O)nc3c(N)ncnc32)cc1 | 15.9 |
| COC(=O)c1ccc(N2CCN(S(=O)(=O)c3c(C)cc(C)cc3C)CC2)c([N+](=O)[O-])c1 | 21.4 |
| CCOC(=O)c1c(NC(=O)c2ccccc2C(=O)O)sc2c1CCC2 | -1.15 |
| COc1cccc(CN2CCN(Cc3cc(OC)c(OC)c(OC)c3)CC2)c1OC.O=C(O)C(=O)O | -8.03 |

| SMILES | hERG current change (%, negative = inhibition) at 10uM [%] |
| --- | --- |
| CC(Oc1ccc(-c2ccccc2)c(F)c1)c1ccn(S(=O)(=O)c2ccc(F)cc2)n1 (centres unmarked) | 16 |
| Cc1noc(C)c1S(=O)(=O)Nc1ccc(C(=O)N2CCN(c3cccc(Cl)c3)CC2)cc1 | -4.16 |
| CCOC(=O)C1(CC2CCCCO2)CCN(Cc2cc3ccccc3[nH]2)CC1 (centres unmarked) | -46.1 |
| N#Cc1ccc(S(=O)(=O)N2CCC(N3CCCCC3)CC2)cc1 | -58.3 |
| COc1ccc(C(=O)N2CCN(c3cccc(Cl)c3)CC2)cc1 | -36 |
| COc1cc(/C=N/Nc2nc(=O)[nH]nc2C)cc(OC)c1O | 11.7 |
| c1cnc2ccc(C(c3nnnn3C3CCCCC3)N3CCN(C4CCCCC4)CC3)cc2c1 (centres unmarked) | -78.8 |
| CCOC(=O)C(C)Oc1ccc(OCc2ccccc2)cc1 (centres unmarked) | 20.1 |
| CCn1cc(/C=C(\NC(=O)c2ccccc2OC)C(=O)NCCCn2ccnc2)c2ccccc21 | -19.2 |
| Clc1ccc(CN=C2Nc3ccccc3CS2)cc1 | 14.9 |
| O=C(COc1ccccc1)N1CCN(C(=O)c2cccs2)CC1 | -13.4 |
| Cc1cc(C)cc(OCC(=O)Nc2ccccc2N2CCCCC2)c1 | -0.491 |
| COc1ccc(CNC(=O)c2noc(C(C)C)c2[N+](=O)[O-])cc1 | 3.4 |
| CCOc1cccc2sc(N(CCCN(C)C)C(=O)c3ccc(S(=O)(=O)N4CCc5ccccc5C4)cc3)nc12.Cl | 13.7 |
| Cc1ccc(C2(CCNCc3ccco3)CCOC(C(C)C)C2)cc1 (centres unmarked) | -35.6 |
| O=C(OCc1nnc(-c2ccc([N+](=O)[O-])cc2)o1)C1CCN(C(=O)c2ccc(F)cc2)CC1 | -76 |
| O=C(N/C(=C\c1ccc([N+](=O)[O-])cc1)C(=O)N1CCOCC1)c1cccc(Br)c1 | -74.2 |
| COc1ccccc1N1CCN(c2ncc(C(=O)N3CCN(c4cccc(Cl)c4)CC3)c3ccccc23)CC1 | -10.7 |
| c1ccc(Cn2ccnc2)cc1 | 19.6 |
| Cn1nc(C(=O)N2CCCCC2)c2c1-c1ccccc1S(=O)(=O)C2 | 14.7 |
| COc1ccc(CN2CCCC(C(=O)N3CCc4ccccc4C3)C2)cc1OC (centres unmarked) | -62 |
| CC(=O)N=c1c(C#N)cc2c(=O)n3ccccc3nc2n1Cc1ccccc1 | -40.2 |
| CCN(CC)c1ccc(/C=N/NC(=O)CNC(=O)c2ccc3c(c2)OCCO3)cc1 | -5.14 |
| COc1cc(CNc2cc(C)ccc2C)cc(OC)c1OC | -4.46 |
| CCn1ncc(Cl)c1C(=O)Nc1ccc2c(c1)CCC2 | 3.85 |

| SMILES | hERG current change (%, negative = inhibition) at 10uM [%] |
| --- | --- |
| Cc1cc(N2CCOCC2)n2ncc(-c3ccccc3)c2n1 | -18.5 |
| COc1ccc(C(CNC(=O)c2[nH]c(C)c(C(C)=O)c2C)N2CCOCC2)cc1 (centres unmarked) | -4.61 |
| CCO[C@H]1OC(C(=O)N2CCN(Cc3ccc4c(c3)OCO4)CC2)=C[C@@H](C2CCCCC2)[C@@H]1CCCO | -55.5 |
| O=C(c1cc(-c2ccc(F)cc2)nc2ccccc12)N1CCN(C2CCS(=O)(=O)C2)CC1 (centres unmarked) | -69 |
| Oc1ccc(N2CCN(CC(O)c3ccccc3)CC2)cc1 (centres unmarked) | 10.4 |
| COc1ccc(NCc2ccc([N+](=O)[O-])s2)cc1 | -13.6 |
| C/C(=N/NC(=O)CN1CCN(S(=O)(=O)c2ccc(Br)cc2)CC1)c1ccncc1 | -80.3 |
| Cc1oc(-c2cccs2)nc1CN1CCN(Cc2ccc(F)c(F)c2)C(CCO)C1 (centres unmarked) | -47.2 |
| COC(=O)c1ccc(/C=C(/NC(=O)c2ccccc2)C(=O)N2CCOCC2)cc1 | -9.15 |
| Cc1cc(=O)[nH]c(SCC(=O)Nc2ccc(C(=O)O)cc2)n1 | 5.37 |
| Cc1ccc(NC(=O)c2ccc(Cl)c(NC(=O)c3cccs3)c2)cc1 | -12.5 |
| CN1CCCC(OC(=O)COc2ccccc2)C1.Cl (centres unmarked) | 10.4 |
| CCCN(CC(=O)Nc1ccccc1C)C(=O)c1ccc(C(=O)c2ccccc2)cc1 | -25.9 |
| CCNC(=S)NCc1ccc(F)cc1 | 5.03 |
| CCC[n+]1c2ccccc2cc2ccccc21.[I-] | 23.7 |
| COC(=O)c1ccc(OCC(O)CN2CCN(C(=O)c3ccco3)CC2)cc1.O=C(O)C(=O)O (centres unmarked) | -25.3 |
| COCCn1c(SCc2nc3ccccc3c(=O)[nH]2)nnc1-c1ccncc1 | -4.64 |
| O=C(Nc1ccccc1N1CCCC1)C1CCN(C(=O)c2ccc(F)cc2)CC1 | -27.8 |
| Cl.NS(=O)(=O)c1ccc(CCNCc2ccccc2OCc2ccc(F)cc2)cc1 | -74.5 |
| O=C(CCCCCCN1C(=O)c2ccccc2C1=O)N1CCC(c2ccccc2)C1 (centres unmarked) | -39.7 |
| Nc1ccccc1NC(=O)c1ccccc1 | 2.34 |
| O=C(Nc1ccccc1)c1ccc(Nc2c([N+](=O)[O-])cc([N+](=O)[O-])c3ccccc23)cc1 | 6.49 |
| CCOc1cccc2sc(N(CCCN(C)C)C(=O)c3ccc(S(=O)(=O)N4CCCCCC4)cc3)nc12.Cl | 7.67 |
| O=C(Nn1c(C2CCCCC2)nc2ccccc2c1=O)c1ccc(Cl)c([N+](=O)[O-])c1 | -9.26 |
| COc1cccc(C(=O)NC2CC3CCCC(C2)N3CC(=O)Nc2ccc(N(C)C)cc2)c1 (centres unmarked) | -49.3 |

| SMILES | hERG current change (%, negative = inhibition) at 10uM [%] |
| --- | --- |
| CCC(=O)c1ccc(OCC(=O)NCC2COc3ccccc3O2)cc1 (centres unmarked) | -25.5 |
| CC(C)c1cccc(C(C)C)c1NC(=O)COC(=O)[C@H](C)NC(N)=O | 16.8 |
| S=c1[nH]nc(COc2ccccc2)n1/N=C/c1cccc(Br)c1 | 22.2 |
| COC(=O)c1scc(C)c1-n1ccc(C(=O)C(=O)N(C)C)c1 | 5.31 |
| Cc1ccc(CC(=O)N(C)CC(=O)N(CC(C)C)c2c(N)n(CC(C)C)c(=O)[nH]c2=O)cc1C | -2.54 |
| COc1cccc(N2CCN(CC(=O)NCc3ccccc3)CC2)c1 | -5.53 |
| Cc1csc(SCCN2C(=O)c3ccccc3C2=O)n1 | 2.6 |
| COCCN(CCOC)S(=O)(=O)c1ccc(NC(=O)c2cnccn2)cc1 | 13.1 |
| O=C(O)c1ccc(NC(=S)NC(=O)c2ccc(-c3ccccc3)cc2)cc1 | 19.4 |
| O=C(COc1ccccc1)N1CCN(c2ccccc2)CC1 | -3.1 |
| CCOc1ccc2[nH]c(=O)c(CN(CCCN3CCOCC3)Cc3nnnn3Cc3ccc(OC)cc3)cc2c1 | -60.9 |
| CC(=O)Nc1ccc(NC(=O)C2CC(=O)Nc3nc4ccccc4n32)cc1 (centres unmarked) | 24.6 |
| Cc1nn(C)c(Cl)c1CN1CCC(CO)(CCOc2ccccc2)CC1 | -54.7 |
| c1ccc2c(OCCCCN3CCCC3)cccc2c1 | -27.1 |
| O=C(NC1CC1)c1cc(-c2ccc(Br)cc2)nc2ccccc12 | 0.545 |
| COc1ccc(NC(=O)CN(C)C(=O)/C=C/c2cn(Cc3ccccc3)nc2-c2cccnc2)cc1 | -25.9 |
| S=C(NCc1ccccc1)N1CCN(Cc2ccc3c(c2)OCO3)CC1 | -16.7 |
| CCOC(=O)C1CCCN(C(=O)c2cn(CC)c3ccc(S(=O)(=O)N(C)C)cc3c2=O)C1 (centres unmarked) | 11.9 |
| Cc1ccccc1NS(=O)(=O)c1ccc(OCC(=O)NCc2cccnc2)cc1 | -32.8 |
| CC(C)(c1ccccc1)c1ccc(OCC(O)CNC2CCN(Cc3ccccc3)CC2)cc1.O=C(O)C(=O)O (centres unmarked) | -72.8 |
| Cn1c2c(c(=O)n1-c1ccccc1)CSCC2 | 16.5 |
| N#Cc1ccc(NC(=S)NC(=O)CCc2ccc(S(=O)(=O)N3CCOCC3)cc2)cc1 | 0.205 |
| Clc1ccc(C[n+]2cc(-c3ccc(Cl)cc3)n3c2CCC3)cc1.[Cl-] | -61.9 |
